{"source": "the supplement of paper PMC8728848", "assay_in_all_cases": "glycan array binding signal (z-score within array); higher = stronger binding", "key": {"[1]": {"tested_on": "Gal(b1-4)GlcNAc(b1-3)GalNAc", "conditions": "glycan notation: IUPAC condensed, linker removed", "method_in_brief": "(§1)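 Glycan array binding is given as a within-array Z-score, which can be read as non-binding when negative. The arrays, 3228 of them, came from the Consortium for Functional Glycomics database and were retained only where the protein sequence was available. Z-scores were averaged across arrays of the same protein sequence at different concentrations or buffers and across linkers.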"}, "[2]": {"tested_on": "Gal(b1-4)GlcNAc(b1-6)[Gal(b1-3)]GalNAc", "conditions": "glycan notation: IUPAC condensed, linker removed", "method_in_brief": "as §1"}, "[3]": {"tested_on": "Gal(b1-4)GlcNAc(b1-3)Gal(b1-4)[Fuc(a1-3)]GlcNAc(b1-3)Gal(b1-4)[Fuc(a1-3)]GlcNAc", "conditions": "glycan notation: IUPAC condensed, linker removed", "method_in_brief": "as §1"}, "[4]": {"tested_on": "Gal(b1-4)GlcNAc(b1-3)[Gal(b1-4)GlcNAc(b1-6)]Gal(b1-4)GlcNAc", "conditions": "glycan notation: IUPAC condensed, linker removed", "method_in_brief": "as §1"}, "[5]": {"tested_on": "Gal(b1-4)GlcNAc(b1-6)GalNAc", "conditions": "glycan notation: IUPAC condensed, linker removed", "method_in_brief": "as §1"}, "[6]": {"tested_on": "Gal3S(b1-3)[Fuc(a1-4)]GlcNAc", "conditions": "glycan notation: IUPAC condensed, linker removed", "method_in_brief": "as §1"}, "[7]": {"tested_on": "Gal(b1-4)GlcNAc(b1-3)Gal(b1-4)GlcNAc(b1-3)[Gal(b1-4)GlcNAc(b1-3)Gal(b1-4)GlcNAc(b1-6)]GalNAc", "conditions": "glycan notation: IUPAC condensed, linker removed", "method_in_brief": "as §1"}, "Gal3S(b1-3)GalNAc": {"tested_on": "Gal3S(b1-3)GalNAc", "conditions": "glycan notation: IUPAC condensed, linker removed", "method_in_brief": "as §1"}, "[8]": {"tested_on": "Gal(b1-4)GlcNAc(b1-3)Gal(b1-4)GlcNAc(b1-3)Gal(b1-4)GlcNAc(b1-3)Gal(b1-4)GlcNAc(b1-2)Man(a1-3)[Gal(b1-4)GlcNAc(b1-3)Gal(b1-4)GlcNAc(b1-3)Gal(b1-4)GlcNAc(b1-3)Gal(b1-4)GlcNAc(b1-2)Man(a1-6)]Man(b1-4)GlcNAc(b1-4)[Fuc(a1-6)]GlcNAc", "conditions": "glycan notation: IUPAC condensed, linker removed; mutation: R125K", "method_in_brief": "as §1"}, "[9]": {"tested_on": "Gal(b1-4)GlcNAc(b1-3)Gal(b1-4)GlcNAc(b1-3)Gal(b1-4)GlcNAc(b1-3)Gal(b1-4)GlcNAc(b1-3)Gal(b1-4)GlcNAc(b1-2)Man(a1-3)[Gal(b1-4)GlcNAc(b1-3)Gal(b1-4)GlcNAc(b1-3)Gal(b1-4)GlcNAc(b1-3)Gal(b1-4)GlcNAc(b1-3)Gal(b1-4)GlcNAc(b1-2)Man(a1-6)]Man(b1-4)GlcNAc(b1-4)GlcNAc", "conditions": "glycan notation: IUPAC condensed, linker removed", "method_in_brief": "as §1"}, "[10]": {"tested_on": "Gal(b1-4)GlcNAc(b1-3)Gal(b1-4)Glc", "conditions": "glycan notation: IUPAC condensed, linker removed", "method_in_brief": "as §1"}, "[11]": {"tested_on": "Gal(b1-4)GlcNAc(b1-3)[GlcNAc(b1-6)]Gal(b1-4)GlcNAc", "conditions": "glycan notation: IUPAC condensed, linker removed", "method_in_brief": "as §1"}, "Gal(b1-6)Gal": {"tested_on": "Gal(b1-6)Gal", "conditions": "glycan notation: IUPAC condensed, linker removed", "method_in_brief": "as §1"}, "[12]": {"tested_on": "Gal(b1-4)GlcNAc(b1-3)Gal(b1-4)GlcNAc", "conditions": "glycan notation: IUPAC condensed, linker removed", "method_in_brief": "as §1"}, "Gal(b1-4)Glc": {"tested_on": "Gal(b1-4)Glc", "conditions": "glycan notation: IUPAC condensed, linker removed", "method_in_brief": "as §1"}, "[13]": {"tested_on": "Gal(b1-4)GlcNAc(b1-6)Gal(b1-4)GlcNAc", "conditions": "glycan notation: IUPAC condensed, linker removed", "method_in_brief": "as §1"}, "Gal(b1-4)GlcNAc": {"tested_on": "Gal(b1-4)GlcNAc", "conditions": "glycan notation: IUPAC condensed, linker removed", "method_in_brief": "as §1"}, "Gal3S(b1-4)GlcNAc6S": {"tested_on": "Gal3S(b1-4)GlcNAc6S", "conditions": "glycan notation: IUPAC condensed, linker removed", "method_in_brief": "as §1"}, "Gal3S(b1-4)GlcNAc": {"tested_on": "Gal3S(b1-4)GlcNAc", "conditions": "glycan notation: IUPAC condensed, linker removed", "method_in_brief": "as §1"}, "Gal3S(b1-3)GlcNAc": {"tested_on": "Gal3S(b1-3)GlcNAc", "conditions": "glycan notation: IUPAC condensed, linker removed", "method_in_brief": "as §1"}}, "note": "This is one part of a sample in which the strongest signals are shown more often than they occur."}
{"substance": "Regenerating Gene IV (Homo sapiens), Q9BYZ8", "values": [{"measurement": "glycan array binding signal (z-score)", "setting": "[1]", "result": 1.48}, {"measurement": "glycan array binding signal (z-score)", "setting": "[2]", "result": 0.244}]}
{"substance": "6RG (Lolium perenne)", "values": [{"measurement": "glycan array binding signal (z-score)", "setting": "[3]", "result": -0.329}]}
{"substance": "PILRb (Mus musculus), Q2YSF2", "values": [{"measurement": "glycan array binding signal (z-score)", "setting": "[4]", "result": -0.023}]}
{"substance": "CHT (Homo sapiens)", "values": [{"measurement": "glycan array binding signal (z-score)", "setting": "[5]; mutation: D138V, E140I", "result": -0.115}]}
{"substance": "SRLC (Mus musculus), Q8VIF6", "values": [{"measurement": "glycan array binding signal (z-score)", "setting": "[5]", "result": -0.239}, {"measurement": "glycan array binding signal (z-score)", "setting": "[6]", "result": -0.081}]}
{"substance": "Avaren (Actinomycete K97)", "values": [{"measurement": "glycan array binding signal (z-score)", "setting": "[7]", "result": -0.016}, {"measurement": "glycan array binding signal (z-score)", "setting": "Gal3S(b1-3)GalNAc", "result": -0.121}]}
{"substance": "Siglec-8 (Homo sapiens), Q9NYZ4", "values": [{"measurement": "glycan array binding signal (z-score)", "setting": "[8]", "result": 0.321}, {"measurement": "glycan array binding signal (z-score)", "setting": "[9]", "result": 0.483}, {"measurement": "glycan array binding signal (z-score)", "setting": "[7]", "result": 0.455}, {"measurement": "glycan array binding signal (z-score)", "setting": "[10]", "result": -0.209}, {"measurement": "glycan array binding signal (z-score)", "setting": "[11]; mutation: R125K", "result": -0.502}, {"measurement": "glycan array binding signal (z-score)", "setting": "[2]", "result": -0.099}, {"measurement": "glycan array binding signal (z-score)", "setting": "Gal(b1-6)Gal", "result": -0.178}, {"measurement": "glycan array binding signal (z-score)", "setting": "Gal(b1-6)Gal; mutation: R125K", "result": -0.117}, {"measurement": "glycan array binding signal (z-score)", "setting": "Gal3S(b1-3)GalNAc", "result": 0.076}]}
{"substance": "wLAT-1A (Homo sapiens), Q01650", "values": [{"measurement": "glycan array binding signal (z-score)", "setting": "[12]", "result": -0.343}, {"measurement": "glycan array binding signal (z-score)", "setting": "[5]", "result": 0.12}]}
{"substance": "Neurocan (Homo sapiens), O14594", "values": [{"measurement": "glycan array binding signal (z-score)", "setting": "[10]", "result": -0.263}, {"measurement": "glycan array binding signal (z-score)", "setting": "[3]", "result": -0.779}, {"measurement": "glycan array binding signal (z-score)", "setting": "Gal(b1-4)Glc", "result": -0.551}]}
{"substance": "Aggrecan (Rattus norvegicus), NP_071526", "values": [{"measurement": "glycan array binding signal (z-score)", "setting": "[4]", "result": -0.184}]}
{"substance": "PILRa (Mus musculus), Q2YSF3", "values": [{"measurement": "glycan array binding signal (z-score)", "setting": "[11]", "result": -0.283}, {"measurement": "glycan array binding signal (z-score)", "setting": "[13]", "result": -0.231}, {"measurement": "glycan array binding signal (z-score)", "setting": "[5]", "result": -0.218}]}
{"substance": "CHI3L1 (Homo sapiens), P36222", "values": [{"measurement": "glycan array binding signal (z-score)", "setting": "[10]", "result": -0.106}, {"measurement": "glycan array binding signal (z-score)", "setting": "[13]", "result": -0.141}, {"measurement": "glycan array binding signal (z-score)", "setting": "Gal(b1-4)GlcNAc", "result": -0.122}, {"measurement": "glycan array binding signal (z-score)", "setting": "Gal3S(b1-4)GlcNAc6S", "result": -0.093}, {"measurement": "glycan array binding signal (z-score)", "setting": "Gal3S(b1-4)GlcNAc", "result": 0.706}]}
{"substance": "MpAFP RI GFP (Marinomonas primoryensis)", "values": [{"measurement": "glycan array binding signal (z-score)", "setting": "[5]", "result": -0.359}, {"measurement": "glycan array binding signal (z-score)", "setting": "Gal(b1-6)Gal", "result": -0.336}, {"measurement": "glycan array binding signal (z-score)", "setting": "Gal3S(b1-3)GlcNAc", "result": -0.429}]}
{"substance": "C3b (Homo sapiens), P01024", "values": [{"measurement": "glycan array binding signal (z-score)", "setting": "Gal3S(b1-3)GlcNAc", "result": 1.05}]}
{"substance": "6RG (Lolium perenne), B9U140", "values": [{"measurement": "glycan array binding signal (z-score)", "setting": "Gal3S(b1-4)GlcNAc6S", "result": 0.775}]}
